For 20 molecules, Percent Effect results are on record in ChEMBL document CHEMBL3988442, “University of Dundee, Small-Polar-MMV Screening Library” (2021).

The target in the test is AMP-activated protein kinase, AMPK (Homo sapiens) (UniProt P54646+O43741+P54619+Q9UGJ0+Q9Y478+Q13131+Q9UGI9). Kind of test: AMP-dependent Kinase enzyme assay. An in vitro enzyme assay that detects ADP turnover that is directly proportional to AMPK activity. This uses naive AMPK that is activated during the assay with MK-8722. The test is classed as functional. Set-up: scale not given: direction of the effect not stated beside the values. The conditions noted are these: 30 µM.
With `CC(C)c1nnc(CN2CCCc3ccc(S(N)(=O)=O)cc32)o1`, the Percent Effect turned out to be 0.503%. Then `Cn1cc(S(=O)(=O)NCCc2ccsc2)cn1`, with 13.7%. Then `CC1CCCCN1C(=O)Cn1cnc(C#N)n1` (stereo not given), with -5.33%; and `O=C(NCc1ccon1)Nc1cc(F)ccc1N1CCCCC1`, with 5.82%; and `CCSc1ncc(CN2CCN(c3ccc(C#N)cc3)C(=O)C2)cn1`, with 2.89%. As to `CSCCC(NC(N)=O)C(=O)NCc1cnn(-c2ccccc2)c1` (stereo not given), the Percent Effect was -5.05%. Consider `CC1CCC(O)(CSc2nnnn2C2CC2)CC1` (stereo not given), for which the Percent Effect is 6.07%.

Take `O=C(CCn1ccnc1)N1CC[C@H](Oc2ccc(F)cc2)[C@@H](O)CC1`: the Percent Effect was determined as 20.9%. Then `COc1cc(CNC(=O)COC2CCCC2)ccc1O`, with 3.23%. As to `COc1ccc(Cl)cc1C(=O)N1C[C@@H](NC(=O)N(C)C)[C@H](C(C)C)C1`, the Percent Effect worked out at 2.28%.

As for `CC(C)CNC(=O)Nc1cccc(OCC#N)c1`, the Percent Effect came to 2%. Turning to `C=C(C)CN(CC)C(=O)Nc1ccccc1CN(C)C(C)=O`, the Percent Effect is -1.91%. For `Cc1n[nH]c(C)c1NC(=O)NCc1ccccn1`, the Percent Effect was -10.3%. On to `CCNC(=O)[C@@H]1C[C@H](N)CN1c1cc(C(F)(F)F)nc(N(C)C)n1`, for which the Percent Effect was -12%. Then `COc1ccc(NC(=O)N2CCOCC(CN(C)C)C2)c(C)c1` (stereo not given), with 1.75%.

For the molecule `O=C(CCn1cc(Cl)cn1)N1CCCC(O)(CO)CC1` (stereo not given), the Percent Effect was -3.36%.

`CC(C)[C@@H]1CN(C(=O)CCc2ccc(F)cc2)C[C@H]1C(=O)O`: the Percent Effect was -1.24%. Turning to `CCCN(CC(=O)N(C)C)C(=O)c1ccc(-c2nc(C)cs2)cc1`, the Percent Effect was 4.25%. In the case of `Cc1cccc(N2CCN(C(=O)CNCCn3cccn3)CC2)c1` it was -3.32%. In the case of `Cc1ccccc1SCC(=O)Nn1cnnc1` it was 3.33%.
